Source: the supplement of paper PMC8728848
The sample as a whole holds a higher share of the strongest signals than the screen did.

B1: GH95CBM (Clostridium perfringens) (protein)
chain: EKVAVETSVYLSELEWKSASTGYGEIQKDASCDGNTITLKGENGEKVSYDKGIGTHAHSEIVYSLEGLDYYDYFETFVGVDQEMAGTVASISFEVYLDNEKVFDSGLMTGDTTQKHVKVPIAGKNTLKLVVKDGGDSIGSDHGSFGDAKLT
B2: F17eG (Escherichia coli), Q9RH92 (protein)
chain: MTNFYKVFLAVFILVCCNISHAAVSFIGSTENDVGPSQSSYSRTHAMDNLPFVYNTGYNIGYQNANVWRISGGFCVGLDGKVDLPVVGSLDGQSIYGLTEEVGLLIWMGDTNYSRGTAMSGNSWENVFSGWCVGNYVSTQGLSVHVRPVILKRNSSAQYSVQKTSIGSIRMRPYNGSSAGSVQTTVNFSLNPFTLNDTVTSCRLLTPSAVNVSLAAISAGQLPSSGDEVVAGTTSLKLQCDAGVTVWATLTDATTPSNRSDILTLTGASTATGVGLRIYKNTDSTPLKFGPDSPVKGNENQWQLSTGTETSPSVRLYVKYVNTGEGINPGTVNGISTFTFSYQ

How the values were obtained:
Test in all cases: glycan array binding signal (z-score within array); higher = stronger binding
Details in all cases: glycan notation: IUPAC condensed, linker removed
[1] = target: Fuc(a1-2)Gal(b1-4)GlcNAc6S
Summary of the method: (§1)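 Glycan array data were curated from 3228 arrays in the Consortium for Functional Glycomics database and kept only where the protein sequence was available. Glycan names were converted to IUPAC-condensed notation, and columns mapping to the same glycan were averaged. The binding signal is a within-array Z-score, averaged across arrays of the same protein sequence at different concentrations or buffers and across linkers. Negative Z-scores can be read as non-binding.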

[2] = target: Fuc(a1-2)Gal(b1-4)[Fuc(a1-3)]GlcNAc
Summary of the method: as §1

[3] = target: Fuc(a1-2)Gal6S(b1-4)GlcNAc
Summary of the method: as §1

[4] = target: Fuc(a1-2)[Gal(a1-3)]Gal(b1-3)GlcNAc
Summary of the method: as §1

[5] = target: Fuc(a1-2)[GalNAc(a1-3)]Gal
Summary of the method: as §1

[6] = target: Gal(a1-3)Gal(b1-4)[Fuc(a1-3)]GlcNAc
Summary of the method: as §1

Gal(b1-2)Gal = target: Gal(b1-2)Gal
Summary of the method: as §1

[7] = target: Gal(b1-3)GalNAc(b1-3)Gal(a1-4)Gal(b1-4)Glc
Summary of the method: as §1

[8] = target: Gal(b1-3)[Fuc(a1-4)]GlcNAc(b1-3)Gal(b1-3)[Fuc(a1-4)]GlcNAc
Summary of the method: as §1

[9] = target: Gal(b1-4)GalNAc(b1-3)[Fuc(a1-2)]Gal(b1-4)GlcNAc
Summary of the method: as §1

[10] = target: Gal(b1-4)GlcNAc(a1-6)Gal(b1-4)GlcNAc
Summary of the method: as §1

[11] = target: Gal(b1-4)GlcNAc(b1-3)[Gal(b1-4)GlcNAc(b1-6)]Gal(b1-4)GlcNAc
Summary of the method: as §1

[12] = target: Gal(b1-4)GlcNAc(b1-3)[GlcNAc(b1-6)]Gal(b1-4)GlcNAc
Summary of the method: as §1

[13] = target: Gal(b1-4)GlcNAc(b1-6)[Gal(b1-3)]GalNAc
Summary of the method: as §1

GalNAc(b1-3)Gal = target: GalNAc(b1-3)Gal
Summary of the method: as §1

[14] = target: GalNAc(b1-3)Gal(a1-4)Gal(b1-4)GlcNAc
Summary of the method: as §1

GlcA(b1-6)Gal = target: GlcA(b1-6)Gal
Summary of the method: as §1

GlcNAc(b1-3)Gal(b1-4)Glc = target: GlcNAc(b1-3)Gal(b1-4)Glc
Summary of the method: as §1

[15] = target: GlcNAc(b1-4)GlcNAc(b1-4)GlcNAc(b1-4)GlcNAc(b1-4)GlcNAc
Summary of the method: as §1

[16] = target: GlcNAc(b1-6)Gal(b1-4)GlcNAc
Summary of the method: as §1

[17] = target: Man(a1-2)Man(a1-3)[Man(a1-2)Man(a1-6)]Man(a1-6)[Man(a1-2)Man(a1-2)Man(a1-3)]Man
Summary of the method: as §1

[18] = target: Neu5Ac(a2-3)Gal(b1-3)[Fuc(a1-4)]GlcNAc(b1-3)Gal(b1-4)[Fuc(a1-3)]GlcNAc
Summary of the method: as §1

[19] = target: Neu5Ac(a2-3)Gal(b1-4)GlcNAc(b1-2)Man(a1-3)[Neu5Ac(a2-6)Gal(b1-4)GlcNAc(b1-2)Man(a1-6)]Man(b1-4)GlcNAc(b1-4)GlcNAc
Summary of the method: as §1

[20] = target: Neu5Ac(a2-3)GalNAc(b1-4)GlcNAc
Summary of the method: as §1

Neu5Ac(a2-6)Gal = target: Neu5Ac(a2-6)Gal
Summary of the method: as §1

[21] = target: Neu5Ac(a2-6)Gal(b1-4)GlcNAc6S
Summary of the method: as §1

[22] = target: Neu5Ac(a2-8)Neu5Ac(a2-8)Neu5Ac(a2-3)Gal(b1-4)Glc
Summary of the method: as §1

[23] = target: Neu5Ac9Ac(a2-6)Gal(b1-4)GlcNAc
Summary of the method: as §1

[24] = target: Neu5Gc(a2-3)Gal(b1-4)GlcNAc
Summary of the method: as §1

[25] = target: Fuc(a1-2)Gal(b1-4)GlcNAc(b1-3)Gal(b1-4)GlcNAc(b1-3)Gal(b1-4)GlcNAc
Summary of the method: as §1

Fuc(a1-2)GlcNAc = target: Fuc(a1-2)GlcNAc
Summary of the method: as §1

Fuc(b1-3)GlcNAc = target: Fuc(b1-3)GlcNAc
Summary of the method: as §1

Gal(a1-3)GalNAc = target: Gal(a1-3)GalNAc
Summary of the method: as §1

Gal(a1-4)Gal(b1-4)Glc = target: Gal(a1-4)Gal(b1-4)Glc
Summary of the method: as §1

[26] = target: Gal(b1-3)[GlcNAc(b1-6)]GalNAc
Summary of the method: as §1

GalNAc(b1-3)GalNAc = target: GalNAc(b1-3)GalNAc
Summary of the method: as §1

[27] = target: GlcNAc(b1-3)[GlcNAc(b1-6)]GlcNAc(b1-4)GlcNAc
Summary of the method: as §1

[28] = target: GlcNAc(b1-4)GlcNAc(b1-4)GlcNAc
Summary of the method: as §1

Man(a1-2)Man(a1-3)Man = target: Man(a1-2)Man(a1-3)Man
Summary of the method: as §1

[29] = target: Neu5Ac(a2-3)[Neu5Ac(a2-6)]GalNAc
Summary of the method: as §1

Binder | glycan array binding signal (z-score) [1] | glycan array binding signal (z-score) [2] | glycan array binding signal (z-score) [3] | glycan array binding signal (z-score) [4] | glycan array binding signal (z-score) [5] | glycan array binding signal (z-score) [6] | glycan array binding signal (z-score) (Gal(b1-2)Gal) | glycan array binding signal (z-score) [7] | glycan array binding signal (z-score) [8] | glycan array binding signal (z-score) [9] | glycan array binding signal (z-score) [10] | glycan array binding signal (z-score) [11] | glycan array binding signal (z-score) [12] | glycan array binding signal (z-score) [13] | glycan array binding signal (z-score) (GalNAc(b1-3)Gal) | glycan array binding signal (z-score) [14] | glycan array binding signal (z-score) (GlcA(b1-6)Gal) | glycan array binding signal (z-score) (GlcNAc(b1-3)Gal(b1-4)Glc) | glycan array binding signal (z-score) [15] | glycan array binding signal (z-score) [16] | glycan array binding signal (z-score) [17] | glycan array binding signal (z-score) [18] | glycan array binding signal (z-score) [19] | glycan array binding signal (z-score) [20] | glycan array binding signal (z-score) (Neu5Ac(a2-6)Gal) | glycan array binding signal (z-score) [21] | glycan array binding signal (z-score) [22] | glycan array binding signal (z-score) [23] | glycan array binding signal (z-score) [24] | glycan array binding signal (z-score) [25] | glycan array binding signal (z-score) (Fuc(a1-2)GlcNAc) | glycan array binding signal (z-score) (Fuc(b1-3)GlcNAc) | glycan array binding signal (z-score) (Gal(a1-3)GalNAc) | glycan array binding signal (z-score) (Gal(a1-4)Gal(b1-4)Glc) | glycan array binding signal (z-score) [26] | glycan array binding signal (z-score) (GalNAc(b1-3)GalNAc) | glycan array binding signal (z-score) [27] | glycan array binding signal (z-score) [28] | glycan array binding signal (z-score) (Man(a1-2)Man(a1-3)Man) | glycan array binding signal (z-score) [29]
B1 | -0.334 | -0.325 | -0.296 | -0.321 | -0.291 | 4.88 | 2.38 | 4.91 | -0.312 | 4.18 | -0.283 | -0.311 | -0.326 | 3.34 | 3.84 | 6.95 | -0.227 | -0.347 | -0.133 | -0.319 | 1.43 | -0.265 | -0.357 | -0.362 | -0.355 | -0.298 | -0.343 | -0.367 | -0.34 | – | – | – | – | – | – | – | – | – | – | –
B2 | – | – | – | – | – | – | – | – | – | – | – | – | – | -0.31 | – | – | – | 4.59 | – | – | – | -0.097 | – | – | – | – | – | – | – | -0.298 | -0.176 | -0.315 | -0.302 | -0.293 | 4.13 | 4.3 | 4.3 | 0.197 | -0.302 | -0.208
